The record followed here is PubChem BioAssay (NCATS).

Inconclusive results are not listed. The source made the active and inactive calls. Unless noted, the call rests on the fitted dose curve; in most records, active means well fitted curve in the direction sought with a large enough effect; inconclusive means small, poorly fitted or top-dose-only effect, or another doubt; inactive means no such curve, though single readings can be large; an effect the other way counts as inactive or inconclusive.

Test [1] has as its target Ubiquitin carboxyl-terminal hydrolase 1 (Homo sapiens) (UniProt O94782). As to the kind of experiment: Inhibitors of USP1/UAF1: Pilot qHTS (AID 504865). Further: nearly all actives have a fitted effect of over 35% in size. Further: potency means the concentration at half of the fitted maximal effect. Summed up:
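1nM USP1/UAF1 + cpd, 15 min RT; start w/ Ub-Rho 150nM final; kinetic FL 480/540 nm, 6 reads q60 s. Buffer 50mM HEPES pH 7.8, 0.5mM EDTA, 1mM TCEP, 0.01% Tween-20, 0.1 mg/ml BSA.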
On the technique in general: qHTS replaces the single test concentration by a dilution series.

Test [2] concerns the target Luciferin 4-monooxygenase (Photinus pyralis) (UniProt P08659). As to the kind of experiment: Biochemical firefly luciferase enzyme assay for NPC (AID 624030). Further: nearly all actives have a fitted effect of over 70% in size. Further: potency means the concentration at half of the fitted maximal effect. Summed up:
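Counter-screen for direct inhibition of the luciferase enzyme by approved-drug library compounds, run at 10 nM enzyme in 50 mM Tris acetate (final). Luminescence was read within 5 min of enzyme-buffer addition and normalized to PTC124 versus DMSO (0%).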

Test [3] in a line: S16 Schwann cell viability assay (CellTiter-Glo assay) (AID 624031).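 Further: cellular ATP luminescence as a viability measure; nearly all actives have a fitted effect of over 70% in size.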 Summed up:
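CellTiter-Glo ATP luminescence counter-screen in untransfected S16 rat Schwann cells, 24h compound exposure at 37 degree Celsius after overnight seeding (500-750 cells/well); response scaled between cell-free wells and DMSO (0% activity), curves classed by r2 and magnitude.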
(In general: Cellular ATP, detected with luciferase, serves as a proxy for viable cell number.)

A short description of test [4]: S16 Schwann cell PMP22 intronic element firefly luciferase assay (AID 624032). Further: nearly all actives have a fitted effect of over 30% in size. Further: potency means the concentration at half of the fitted maximal effect. Summed up:
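Rat S16 Schwann cells stably carrying a PMP22 intronic element-driven Fluc reporter were seeded overnight, then exposed to compounds for 24 h at 37 °C. Luminescence was normalized to PTC124 (positive control) and DMSO (0% activity).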

Test [5] is described as follows: S16 Schwann cell PMP22 intronic element beta-lactamase assay (AID 624044; calls by dose curve; further: nearly all actives have a fitted effect of over 15% in size; further: potency means the concentration at half of the fitted maximal effect). Conditions: S16 rat Schwann cells, PMP22 element beta-lactamase FRET, 24 h; ratio activity, negative = inhibition: at 38.3 µM (top of the series). Summed up: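 Beta-lactamase reporter under a PMP22 intronic regulatory element in stable S16 rat Schwann cells; 24 h compound exposure. 460 nm blue signal normalized between DMSO (0%) and potassium clavulanate, with 535 nm FRET tracking viability; curves classed by r2 and response.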

The test system of the next test is DIV14. As to the kind of experiment: qHTS profiling for inhibitors of Plasmodium falciparum proliferation (AID 504749). Further: nearly all actives have a fitted effect of over 60% in size. Further: potency means the concentration at half of the fitted maximal effect. Conditions: P. falciparum in erythrocytes, SYBR Green DNA, 72 h; series mostly up to 28.7 µM. Summed up:
(§1)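 Fluorescence of SYBR Green-bound parasite DNA, read at 485/535 nm, served as the growth measure. Infected erythrocytes were cultured with compound 72 h; artemisinin (0.29 uM) and DMSO wells defined the normalization range.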

A further test deals with DIV17. Described as above. To be noted: P. falciparum in erythrocytes, SYBR Green DNA, 72 h; series mostly up to 28.7 µM. Summed up:
as §1

Sequence of Luciferin 4-monooxygenase (Photinus pyralis) (P08659 whole entry, looked up): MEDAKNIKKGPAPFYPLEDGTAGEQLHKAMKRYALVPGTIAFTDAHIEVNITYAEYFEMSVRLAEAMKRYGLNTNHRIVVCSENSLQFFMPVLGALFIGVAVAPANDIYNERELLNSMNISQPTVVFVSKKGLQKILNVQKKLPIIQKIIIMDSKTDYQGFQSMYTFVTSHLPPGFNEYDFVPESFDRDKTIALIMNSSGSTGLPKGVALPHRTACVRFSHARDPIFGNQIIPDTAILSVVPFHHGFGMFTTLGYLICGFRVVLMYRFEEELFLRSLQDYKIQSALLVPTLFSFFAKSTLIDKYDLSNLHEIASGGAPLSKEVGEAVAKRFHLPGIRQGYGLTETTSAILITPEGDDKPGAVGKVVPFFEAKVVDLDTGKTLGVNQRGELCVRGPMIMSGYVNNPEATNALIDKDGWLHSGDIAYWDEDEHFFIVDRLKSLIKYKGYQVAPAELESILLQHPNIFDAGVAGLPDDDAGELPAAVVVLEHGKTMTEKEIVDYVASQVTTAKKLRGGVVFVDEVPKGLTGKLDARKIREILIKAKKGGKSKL
Sequence of Ubiquitin carboxyl-terminal hydrolase 1 (Homo sapiens) (O94782 whole entry, looked up): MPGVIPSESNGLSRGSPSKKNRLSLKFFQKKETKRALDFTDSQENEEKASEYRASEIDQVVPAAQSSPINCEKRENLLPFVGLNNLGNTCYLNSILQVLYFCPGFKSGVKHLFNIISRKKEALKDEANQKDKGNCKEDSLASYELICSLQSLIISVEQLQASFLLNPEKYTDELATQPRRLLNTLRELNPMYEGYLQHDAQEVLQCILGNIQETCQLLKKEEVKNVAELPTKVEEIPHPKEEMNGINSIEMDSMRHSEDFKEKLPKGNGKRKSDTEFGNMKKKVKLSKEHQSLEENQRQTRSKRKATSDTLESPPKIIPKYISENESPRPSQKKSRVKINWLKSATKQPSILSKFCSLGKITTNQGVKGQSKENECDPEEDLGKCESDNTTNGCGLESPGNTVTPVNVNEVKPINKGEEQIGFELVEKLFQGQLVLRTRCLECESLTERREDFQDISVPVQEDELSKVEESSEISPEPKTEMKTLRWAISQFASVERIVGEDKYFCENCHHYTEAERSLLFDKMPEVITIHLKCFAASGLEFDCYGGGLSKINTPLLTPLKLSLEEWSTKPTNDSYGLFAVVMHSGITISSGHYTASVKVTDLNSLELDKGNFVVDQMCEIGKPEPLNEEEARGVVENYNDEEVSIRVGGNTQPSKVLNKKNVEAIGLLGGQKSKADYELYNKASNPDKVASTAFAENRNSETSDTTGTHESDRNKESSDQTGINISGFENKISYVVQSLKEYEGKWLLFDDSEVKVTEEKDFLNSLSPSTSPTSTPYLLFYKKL

`CC(c1ncncc1F)[C@](O)(Cn1cncn1)c1ccc(F)cc1F` (some centres not stated): the Potency result (in test [1]; in test [2]; in test [3]; in test [4]; in test [5]; in the test with DIV14) was “inactive” in each case. For the same compound, the Potency entry in the test with DIV17 is “inactive”.
Turning to `CC(O)C1CCC2C3CCC4CC(O)CCC4(C)C3CCC12C` (configuration not stated), the Potency entry (in test [1]; in test [2]; in test [3]; in test [5]; in the test with DIV14; in the test on DIV17) was “inactive” in each case.
As to `O=c1[nH]c(=O)n(C2C[C@H](O)[C@@H](CO)O2)cc1C(F)(F)F` (some centres not stated), the Potency entry (in test [1]; in test [3]; in the test on DIV14; in the test on DIV17) was “inactive” throughout. In addition, the Potency in test [4] is 510 nM (active).
With `CC(C)(C)C(=O)OCC(=O)C1CCC2C3CCC4=CC(=O)CCC4(C)C3CCC12C` (configuration not stated), the Potency result (in test [1]; in test [2]; in test [5]; in the test on DIV14; with DIV17) was “inactive” each time.
In the case of `CC[C@@H](C)C(N)C(=O)O` (some centres not stated), the Potency result (in test [1]; in test [3]; in test [4]; in the test on DIV14; with DIV17) was “inactive” throughout.
Take `O=c1ccn(C2OC(COP(=O)(O)OC3C(CO)OC(n4ccc(=O)[nH]c4=O)C3O)C(O)C2O)c(=O)[nH]1` (configuration not stated): the Potency entry (in test [1]; in test [2]; in test [3]; in test [4]; in test [5]; in the test on DIV14) was “inactive” throughout. The Potency entry with DIV17 was “inactive”.
Turning to `CC[C@@H]1/C=C(\C)C[C@H](C)C[C@H](OC)[C@H]2O[C@@](O)(C(=O)C(=O)N3CCCC[C@H]3C(=O)O[C@H](/C(C)=C/[C@@H]3CC[C@H](Cl)[C@H](OC)C3)[C@H](C)[C@@H](O)CC1=O)[C@H](C)C[C@@H]2OC`, the Potency result (in test [1]; in test [2]; in test [3]; in test [4]; in test [5]; in the test on DIV14) was “inactive” each time. Also, the Potency result in the test on DIV17 is “inactive”.
Regarding `Cc1ccc(Nc2ncccc2C(=O)O)cc1C`, the Potency entry (in test [1]; in test [3]; in test [4]; in test [5]; in the test on DIV14; with DIV17) was “inactive” in each case. Besides, the Potency in test [2] was 11400 nM (active).
For `CC(C)C[C@@H](NC(=O)[C@@H](Cc1ccccc1)NC(=O)c1cnccn1)B(O)O`, the Potency entry in test [1], in test [2] and in test [3] was “inactive” in each case. For the same compound, the Potency in test [4] is 5.1 nM (active); in test [5], 22.4 nM (active); in the test on DIV14, 601 nM (active); with DIV17, 426 nM (active).
Consider `C=CCn1c(=O)n(C2OC(CO)C(O)C2O)c2nc(N)[nH]c(=O)c21` (configuration not stated), for which the Potency result (in test [1]; in test [2]; in test [3]; in test [4]; in test [5]; with DIV14) was “inactive” each time. Further, the Potency result with DIV17 is “inactive”.
Take `NC(C(=O)O)c1ccc(O)cc1` (configuration not stated): the Potency entry (in test [1]; in test [3]; in test [4]; in test [5]; in the test with DIV14; in the test with DIV17) was “inactive” each time.
As to `CC(=O)NC1[C@H]([C@H](O)[C@H](O)CO)OC(C(=O)O)=C[C@H]1N=C(N)N` (some centres not stated), the Potency result (in test [1]; in test [3]; in test [5]; in the test on DIV14; with DIV17) was “inactive” each time.
With `C/C1=C2/[N-]C(C(CC(N)=O)[C@@]2(C)CCC(=O)NCC(C)OP(=O)([O-])O[C@H]2[C@@H](O)[C@@H](n3cnc4cc(C)c(C)cc43)O[C@@H]2CO)[C@]2(C)N=C(/C(C)=C3N=C(/C=C4N=C1C(CCC(N)=O)C\4(C)C)[C@@H](CCC(N)=O)[C@]\3(C)CC(N)=O)[C@@H](CCC(N)=O)[C@]2(C)CC(N)=O.CC(=O)O.[Co]` (some centres not stated), the Potency is 56200 nM (active) in test [1] and 2560 nM (active) in test [4]. In addition, the Potency entry (in test [3]; with DIV14; in the test with DIV17) was “inactive” each time.
As for `CO[C@H]1OC2O[C@@]3(C)CC[C@H]4[C@H](C)CC[C@@H]([C@H]1C)[C@@]24OO3` (some centres not stated), the Potency entry in test [1], in test [2], in test [3] and in test [5] was “inactive” in each case. The results for the Potency (in test [4]; in the test on DIV14; with DIV17) were 3220 nM (active), 10.7 nM (active) and 12 nM (active), respectively.
On to `C=C1[C@@H]2CC[C@H](C2)C1(C)C`, for which the Potency entry (in test [1]; in test [3]; in test [4]; in test [5]; with DIV14; in the test with DIV17) was “inactive” each time.
